Sampled rows, rich in hits. Any-hit rate of the full collection: about 5.3%.
12-hLO inh: 12-hLO (ALOX12) enzyme inhibition. Potency, µM (doses to about 57.1 µM), most hits filed as inhibitors. purified 12-hLO, xylenol orange hydroperoxide absorbance. 150,000 compounds, 0.12% hits. AID 1452. P18054; further: nearly all actives have a fitted effect of over 55% in size
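Purified human 12hLO (150 nM final) was preincubated with compounds for 15 min at room temperature in 25 mM Hepes pH 7.0, 0.01% Triton X-100, then reacted with 40 uM arachidonic acid for 30 min. Hydroperoxide was detected with ferrous iron/xylenol orange.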
15-hLO-2 inh: blocks human 15-lipoxygenase 2 activity. 110,000 compounds, 0.56% hits. Potency, µM (doses to about 57.1 µM), hits mostly inhibitors. purified 15hLO-2, xylenol orange hydroperoxide absorbance; further: nearly all actives have a fitted effect of over 60% in size
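Purified human 15hLO-2 (50 nM final) preincubated with compounds 15 min at room temperature in 25 mM Hepes pH 7.5, 0.01% Triton X-100, then 45 uM arachidonic acid added for 90 min; hydroperoxide detected via ferrous/xylenol orange, 573/405 nm absorbance ratio.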
IMPase inh: cell-permeable inhibitors of inositol monophosphatase (IMPase). inhibition (IP1 accumulation), % at 46.1 µM. AID 901. P97697. CHO-M1 cells, IP1 accumulation, HTRF TR-FRET ratio. 120,000 tested, under 10 active; active means well fitted curve in the direction sought with a large enough effect in the signal ratio, not every such curve was filed as active; inconclusive means small, poorly fitted or top-dose-only effect, or a change in a side signal; inactive means no such curve, though single readings can be large or run the other way; the % refers to the signal ratio;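 further: cells stimulated with carbachol in lithium chloride buffer; higher means more IMPase inhibition seen as more IP1 and lower FRET ratio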
Target sequence (P97697 whole entry, looked up): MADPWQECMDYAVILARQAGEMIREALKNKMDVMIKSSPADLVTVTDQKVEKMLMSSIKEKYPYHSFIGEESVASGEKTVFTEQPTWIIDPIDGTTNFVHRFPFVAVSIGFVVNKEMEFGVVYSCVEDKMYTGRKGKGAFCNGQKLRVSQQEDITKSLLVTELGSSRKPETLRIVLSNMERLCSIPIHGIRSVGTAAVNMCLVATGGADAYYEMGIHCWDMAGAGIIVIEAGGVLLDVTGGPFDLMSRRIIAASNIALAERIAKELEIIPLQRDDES
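Seeded CHO-M1 cells were dosed with compound at up to 46 uM, stimulated with carbachol for 30 min, then lysed in IP-One detection reagents. Higher IP1 lowers the TR-FRET signal.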
PNC inhibitor: perinucleolar compartment assembly inhibition | PC3M PTB-GFP, PNC prevalence imaging, 16 h; hits give low values | activity change (PNC), negative = inhibition, % at 10 µM | 140,000 compounds, 3.1% hits | AID 2417;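 active means readout at or below -70, meaning at least 70% loss of cells showing the perinucleolar compartment, a nuclear body marking cancer cells; inconclusive means readout between -30 and a set limit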
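Compounds are pinned in duplicate onto adhered PC3M cells stably expressing GFP-tagged PTB and incubated 16 h at 37 C. Cells are then fixed, nuclei stained with Hoechst, and PNC-positive cells counted.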
IMPase Li cell: IMPase inhibition in cells with lithium potentiation | Potency, µM (doses to about 59.4 µM), usual class: inhibitors | 210,000 compounds, 0.35% hits | CHO-M1 cells, IP1 TR-FRET (IP-One), carbachol + lithium;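 further: IP1 builds up when IMPase is blocked and the TR-FRET signal falls; nearly all actives have a fitted effect of over 50% in size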
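CHO cells stably expressing M1 receptor (2000/well) were cultured 16–30 h, then exposed to compounds with a small lithium addition for 30 min at 37C. IP1 was measured by TR-FRET competition; AC50 from Hill fits.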
HPGD inh: inhibitors of human 15-hydroxyprostaglandin dehydrogenase (HPGD); P15428; purified HPGD, NADH fluorescence kinetic, PGE2 substrate; Potency, µM, most hits filed as inhibitors; 150,000 compounds, 4.3% hits; AID 894; active means well fitted inhibition curve with a large enough effect, not every such curve was filed as active; inconclusive means small, poorly fitted or top-dose-only effect, or another doubt; inactive means no such curve, though single readings can be large or run the other way
Target sequence (P15428 whole entry, looked up): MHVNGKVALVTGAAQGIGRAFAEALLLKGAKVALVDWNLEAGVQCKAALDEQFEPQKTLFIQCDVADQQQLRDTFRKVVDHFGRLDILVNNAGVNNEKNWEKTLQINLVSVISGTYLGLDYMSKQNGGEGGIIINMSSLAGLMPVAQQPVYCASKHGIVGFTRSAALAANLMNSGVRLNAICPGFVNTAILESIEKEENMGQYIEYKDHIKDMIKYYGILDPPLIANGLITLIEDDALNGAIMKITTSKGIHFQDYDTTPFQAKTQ
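20 nM HPGD preincubated 15 min at room temperature with compound in 50 mM Tris-HCl pH 8, 0.01% Tween 20. Started with 1 mM NAD+ and 30 uM prostaglandin E2; NADH fluorescence (360/450 nm) read 5 times over 30-s intervals, last minus first.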
Numbers stand for hits; - = inactive; ? = inconclusive; . = no result shown; [ ] = dose if it differs, or a comment. Unless noted, the call rests on the fitted dose curve; in most records, active means well fitted curve in the direction sought with a large enough effect; inconclusive means small, poorly fitted or top-dose-only effect, or another doubt; inactive means no such curve, though single readings can be large; an effect the other way counts as inactive or inconclusive.

SMILES	12-hLO inh	15-hLO-2 inh	IMPase inh	PNC inhibitor	IMPase Li cell	HPGD inh
NC(=O)c1ccsc1NC(=O)C1CCCN1S(=O)(=O)c1ccc(Cl)cc1 (configuration not stated)	-	-	-	-	-	?
O=C(CSc1nnc2n(C3CCCC3)c(=O)c3ccccc3n12)N1CCCCCC1	-	-	-	-	-	-
CCOC(=O)C1CCCN(S(=O)(=O)c2ccc(OC)cc2)C1 (configuration not stated)	-	-	-	-	-	-
O=C(CC(Nc1ccccc1Cl)C(=O)O)c1ccccc1 (configuration not stated)	.	.	.	.	-	.
O=C(O)COc1ccccc1/C=C1\SC(=S)N(/N=C/c2ccccc2O)C1=O	-	.	.	-	-	8.91µM
Cc1cnc(C(=O)Nc2ccc(C(=O)N(C)C3CCCCC3)cc2)cn1	-	-	-	-	-	13µM
CCCCOC(=O)c1ccc(NC(=O)c2cnccn2)cc1	-	-	-	?	-	16µM
CCOc1ccc(C2NC(=O)c3n[nH]c(C)c32)cc1 (configuration not stated)	-	-	-	?	-	-
CCCc1c(C)c2cccc(C)c2[nH]c1=O	-	-	-	-	-	-
CCc1cccc(NC(=O)CSC2=NS(=O)(=O)c3ccccc32)c1	-	5µM	-	-	-	22µM
CC(C)(C)C1CCC(=NOC(=O)c2ccc(F)cc2)CC1 (configuration not stated)	.	.	.	.	-	.
O=C(Oc1ccc2ccccc2c1Br)N1CCCCCC1	-	?	-	?	-	32µM
O=C(NCc1ccco1)C1CCCCC1	.	.	.	.	-	.
CCn1c(=O)cc(SCC(=O)NCc2ccco2)c2ccccc21	-	-	-	-	?	?
O=C(Nc1sc2c(c1C(=O)O)CCCCC2)c1ccccc1	.	.	.	.	-	.
CSc1nnc(-c2cc[n+](C)cc2)n1CCO	-	.	.	-	-	-
Cc1cc([N+](=O)[O-])ccc1NC(=S)NC(=O)Cc1ccccc1	-	-	-	-	-	18µM
Cc1noc(C)c1-c1ccc2ncnc(NCc3cccnc3)c2c1	.	-	.	.	-	.
C=CCN1C(=O)/C(=C2/Sc3ccc(OC)cc3N2C)SC1=NCc1ccccc1	.	.	.	.	2µM	.
Cc1ccc(NC(=O)CCSc2ccccn2)cc1	-	.	.	?	-	-
CC1(C)CC(=O)C=C(Nc2ccccc2F)C1	-	-	-	?	-	22µM
Cc1ccc(S(=O)(=O)NC(CC(=O)N2CCOCC2)c2ccco2)cc1 (configuration not stated)	-	-[11.4 µM]	-[1.84 µM]	-91	?	-
COc1ccc(-c2coc3cc4oc(=O)cc(C)c4cc23)cc1F	-	?	-	-	-	?
COc1cccc2cc(C(=O)N3C(C)CCCC3C)c(=O)oc12 (configuration not stated)	-	.	-	-	-	28.2µM
CC(=O)C1=C(C)Nc2cc(C(F)(F)F)ccc2S1	-	?	-	-	-	?
SMILES	12-hLO inh	15-hLO-2 inh	IMPase inh	PNC inhibitor	IMPase Li cell	HPGD inh
COc1ccc2c(c1)OCC(Cc1ccc(OC)c(O)c1)C2=O (configuration not stated)	-	-	.	.	-	?
Cc1ccccc1NS(=O)(=O)c1cc(S(C)(=O)=O)ccc1C	-	.	.	-	-	-
O=C1CNC(=O)/C(=C/c2cccs2)N1	.	.	.	.	-	.
CCCc1nc2c(nnn2Cc2ccccc2F)c(=O)[nH]1	-	-	-	-	-	28.2µM
CCc1c(C(=O)Nc2cc(C)ccc2OC)[nH]c(C)c1C(C)=O	-	-	-	-94	-	-
CC[n+]1ccc(C[n+]2ccccc2)c2ccccc21	?	.	.	-82.3	-	?
O=C(NC1CC2CCC1C2)C1COc2ccccc2O1 (configuration not stated)	-	-	-	-85.8	-	14.1µM
O=C(NCc1ccc(Cl)cc1)c1cccc(NC(=O)c2ccccc2)c1	-	.	.	-100.0	-	?
COCc1ccc(C(=O)N2CCCC(C(=O)c3cc(F)ccc3F)C2)s1 (configuration not stated)	.	.	.	.	-	.
CC(C)C(=O)NCCc1c[nH]c2ccccc12	-	.	.	-123.8	-	-
CC(C)c1cc(C(=O)NNC(=S)NCc2ccco2)c(O)c(C(C)C)c1	?	.	-	-	-	?
CC(NC(=O)c1ccc(Br)s1)C1CCCO1 (configuration not stated)	-	-	-	-	-	32µM
CC(/C=C/c1ccccc1)=N\Nc1nc(-c2ccccc2)cs1	-	-	-	-85.3	-	-
N#Cc1c(NC(=O)/C=C/c2ccco2)sc2c1CCCC2	-	.	-	-112.5	-	?
Cc1ccc(S(=O)(=O)N2CCC(=O)N(C(COCc3ccc(Cl)cc3)C(C)C)CC2)cc1 (configuration not stated)	-	.	.	-119	-	-
CC(C)Cc1csc(NC(=O)c2ccc(Cl)cc2)c1C(=O)O	-	.	-	-	-	17.8µM
COc1ccccc1NC(=S)N(Cc1ccco1)Cc1cc2ccc(C)c(C)c2[nH]c1=O	-	.	.	-84.2	-	-
Cc1ccc2cc3cc(C(=O)N4CC(C)CC(C)C4)oc3nc2c1 (configuration not stated)	-	.	-	?	-	16µM
O=[N+]([O-])c1ccc2c(c1)Cc1cc(N=Cc3ccc4c(c3)OCO4)ccc1-2	-[11.4 µM]	-[11.4 µM]	.	.	-	-
O=C(N/N=C/c1cccc(O)c1)c1ccc(COc2ccccc2Br)cc1	-	.	.	-123.8	-	?
N#Cc1ccc(NC(=S)NC(=O)CCc2ccc(S(=O)(=O)N3CCOCC3)cc2)cc1	.	.	.	.	-	.
O=C(c1ccc2snnc2c1)N1CCCCC1	-	.	-	-100.0	-	15.8µM
O=C(Nc1cc(Oc2ccc(Cl)cc2)cc([N+](=O)[O-])c1)c1ccco1	-	.	.	-	-	-
NC1=NC(=O)/C(=C/c2c(OS(=O)(=O)c3ccc(Cl)cc3)ccc3ccccc23)S1	-	.	.	?	-	-
CCOC(=O)CSc1nc(NCc2ccco2)c2ccccc2n1	-	-	-	-	-	-
Cc1ccc(Cn2nnc3c(=O)[nH]c(C4CCN(C(=O)Cc5cccs5)CC4)nc32)cc1	-	-	-	-	-	?
Cc1ccc(O)c(C(CC(=O)N2CCCC2)c2ccccc2)c1 (configuration not stated)	-	.	.	-	-	7.1µM
COc1ccccc1CNC(=O)C1CCCN1S(=O)(=O)c1cccc2cccnc12 (configuration not stated)	-	-	-	-	-	22.4µM
CCOC(=O)c1cnc2c(cnn2C)c1NCCCn1ccnc1	.	.	.	.	-	.

Compound activity (PubChem)
